Source: PubChem BioAssay (several laboratories)
IEC-6 cytotox: cytotoxicity in IEC-6 intestinal epithelial cells, primary screen, cytotoxicity control for KLF5 inhibitor project, cell-based, luminescence; IEC-6 cytotoxicity, luminescence viability; inhibition, % at 5 µM; actives 0.78% (n = 290,000); AID 1825, 2009; in the data active means inhibition above about 22%;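 further: 0% = plate median of test compound wells and 100% = cytotoxic reference compound wells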
Ba/F3 V617F tox: reduced viability of JAK2V617F-dependent Ba/F3 cells, primary screen, JAK2V617F inhibitor project, cell-based, Ba/F3 EpoR-JAK2V617F, luminescence; actives 1.1% (n = 220,000); AID 1446, 2008; ATP luminescence; inhibition, % at 5.6 µM;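 active means inhibition above the campaign mean plus 3 SD over all tested compounds, cut at about 24% in these data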;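 further: cytokine-independent growth of Ba/F3 cells driven by EpoR plus mutant JAK2; 0% = DMSO-treated cells and 100% = JAK inhibitor I control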
BaF3 parental: parental Ba/F3 cell viability inhibition, counter-screen for JAK2V617F inhibitor project, murine pro-B, CellTiter-Glo luminescence. actives 1.1% (n = 220,000). CellTiter-Glo ATP luminescence. inhibition, % at 5.6 µM;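 active means inhibition above a per-campaign cutoff, the mean inhibition of all tested compounds plus 3 SD, cut at about 27% in these data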;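 further: 0% = DMSO wells and 100% = JAK Inhibitor I control wells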
KLF5 inh: KLF5 expression inhibitors, primary screen, DLD-1 cells, luminescence | DLD-1 KLF5 promoter-luciferase reporter | inhibition, % at 5 µM | actives 0.23% (n = 290,000) | AID 1700, 2009;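 active means inhibition above a per-plate limit of that plate's mean compound inhibition plus 3 SD, cut at about 60% in these data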;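 further: 0% = DMSO wells and 100% = LY294002 at 200 µM; higher means less KLF5 promoter-driven luciferase light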
APP transl inh: inhibitors of APP translation via 5'UTR reporter, primary screen, APP 5'UTR luciferase, SH-SY5Y cells; SH-SY5Y APP 5'UTR-luciferase reporter, luminescence; AID 1285, 2008; actives 0.82% (n = 190,000); inhibition, % at 2 µM;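 active means inhibition above a set limit, derived from the sample mean plus 3 SD, cut at about 45% in these data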
An asterisk follows results filed as active; · = no result shown. The list is not random: actives were taken first. Their share in the collection is about 1.8%.

SMILES	IEC-6 cytotox	Ba/F3 V617F tox	BaF3 parental	KLF5 inh	APP transl inh
Cc1ccc2c(c1)N(CC(=O)NC(C)CCc1ccccc1)C(=O)c1cccnc1O2 (stereo not drawn)	-2	·	·	-34	·
Cc1cccc(C)c1NS(=O)(=O)c1c(C(=O)N2CCCCC2)c(C)n(C)c1C	-5	·	·	-9	·
CC(=O)Nc1ccc(N2C(=O)CSC2c2cccc(Br)c2)cc1 (stereo not drawn)	2	·	·	-23	·
COCCNC(=O)c1cc(-c2ccccn2)nc2ccc(S(=O)(=O)N3CCC(C)CC3)cc12	1	·	·	-20	·
Cc1ccc(NC(=S)/N=C(\N)Nc2nc(C)c3cc(C)ccc3n2)c(C)c1	3	42*	51*	4	-7
COc1ccc(OC)c(NC(=O)Cc2coc3ccc4ccccc4c23)c1	-4	-3	4	-15	68*
CCOC(=O)N1CCN(C(=O)c2cn(CC)c3cc(N4CCN(C)CC4)c(F)cc3c2=O)CC1	-1	-2	79*	-3	-5
CCS(=O)(=O)c1ccc2oc(SCC(=O)NC(C)C3CC4CCC3C4)nc2c1 (stereo not drawn)	-4	-3	6	-6	11
Cc1nc(C)n(C(C)CNS(=O)(=O)c2ccc(Cl)cc2)n1 (stereo not drawn)	-7	·	·	-19	·
Cc1ccoc1C(=O)Nc1ccc(CC(=O)O)cc1	3	2	7	9	79*
CSCCOC(=O)C1=C(C)NC(=O)NC1c1ccc2c(c1)OCO2 (stereo not drawn)	5	·	·	-8	·
COc1cc(-c2onc3ccc(Br)cc23)cc(OC)c1OC	2	69*	79*	-13	73*
CCCCOC(=O)Cn1c(=O)c2c(nc(Br)n2Cc2ccccc2)n(C)c1=O	3	2	66*	-20	-3
O=C(COc1ccc(-n2cnnn2)cc1)NC1CCCCC1	1	0	1	-26	74*
C=CCNC1=C(Cl)C(=O)c2ccccc2C1=O	27*	0	1	-26	-3
CCCOc1ccc(CSc2nc3ccccc3[nH]2)cc1	8	5	44*	-51	-125
CCc1ccc(NC(=S)NC(=O)CC(C)C)cc1	-2	-2	1	-95	-61
Cc1cccc(OCc2n(CC(=O)OC3CC(C)CCC3C(C)C)c3ccccc3[n+]2C)c1 (stereo not drawn)	0	101*	88*	-16	-32
COc1ccc(COc2cc(-c3cccc(OC)c3)nc3ccc(NC(=O)c4ccc(OC)cc4)cc23)cc1	19	78*	53*	1	56*
COc1ccccc1CNS(=O)(=O)c1ccc2c(c1)NC(=O)CO2	-4	·	·	-12	·
CC(=O)c1ccc(S(=O)(=O)Nc2cccc(-n3cnnn3)c2)cc1	5	·	·	-13	·
Cc1nc(C(F)(F)F)c(C(=O)N/N=C(\N)c2ccccn2)s1	5	1	8	16	57*
CC(Oc1cccc2c1OC(C)(C)C2)C(=O)O (stereo not drawn)	0	0	0	-41	67*
CC1CC(NC(=O)/C=C/C(=O)O)CC(C)(C)C1 (stereo not drawn)	-1	-5	1	0	·
COc1ccc(C2=NN(C(=O)CSc3nc4ccccc4s3)C(c3ccc(F)cc3)C2)cc1 (stereo not drawn)	-2	-7	-3	6	81*
SMILES	IEC-6 cytotox	Ba/F3 V617F tox	BaF3 parental	KLF5 inh	APP transl inh
CCOc1ccc(-n2c(-c3ccc(Cl)cc3)c[n+]3c2SCC3)cc1	2	70*	74*	19	-6
CC1(C(=O)NNC(=O)c2ccc(=O)oc2)CC1Br (stereo not drawn)	-3	0	28*	4	·
CCn1nc(C)c(/C=N/NC(=O)Cn2nc(C)cc2C)c1C	-4	-8	-2	3	-10
CC(O)CNc1nc2c(c(=O)n(C)c(=O)n2C)n1Cc1cccc(C(F)(F)F)c1 (stereo not drawn)	5	-1	4	-12	-7
COC(=O)c1ccc(Oc2cc(C)nc(Cl)n2)cc1	-1	4	9	-19	-8
COc1ccc(S(=O)(=O)N2CC(C(=O)O)Oc3ccccc32)cc1 (stereo not drawn)	-10	·	·	-58	·
S=C1SCN(Cc2cccnc2)CN1Cc1cccnc1	0	86*	51*	-1	·
COc1ccc(/C=c2/sc3n(c2=O)C(c2ccccc2OC)C2=C(N=3)c3ccccc3CC2)cc1O (stereo not drawn)	-2	11	29*	6	84*
COc1ccccc1N=c1oc2cc(O)ccc2cc1C(=O)NCC1CCCO1 (stereo not drawn)	4	7	13	-52	-6
CCCCCCOc1ccc(OC(=O)c2ccncc2)cc1	13	44*	32*	-29	-3
